Rows were chosen to be rich in hits. Some 6.7% of all compounds tested hit in one or more screens of this group.
T cruzi growth-1: T. cruzi intracellular proliferation inhibitors, primary screen, cell-based, beta-gal Tulahuen parasites, NIH3T3 host, luminescence; 77,000 tested, 5.9% active; T. cruzi beta-gal in NIH3T3, GalScreen luminescence, 90 h; inhibition, % at 8.34 µM;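 active means mean inhibition above about 93%, with at least 55% of replicates each passing it, limit read from the data, passing the limit was not always enough; inconclusive means only one of those two conditions holds; inactive means neither condition holds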
Pf Dd2 inh: P. falciparum Dd2 growth inhibitors, primary screen, SYBR Green fluorescence, single dose replicates. 72 h; hits give low values. activity change, % at 10 µM. 94,000 tested, 2.3% active; in the data active means activity change below about -80%; inconclusive means no clear call, values can overlap the other calls
C diff growth: C. difficile growth inhibitors, primary screen, HTS; Clostridium difficile clinical isolate growth, OD600, 24 h; hits give low values; growth activity, negative = inhibition, % at 16 µg/mL (by protocol); 86,000 tested, 0.25% active;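 active means mean growth activity at or below -80% and every replicate also at or below -80%; inconclusive means mean at or below -80% but some replicate above -80%; inactive means mean growth activity above -80%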;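 further: 0% = DMSO wells and -100% = levofloxacin 16 µg/mL wells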
T cruzi growth-2: T. cruzi intracellular proliferation inhibitors, confirmation, cell-based, NIH3T3 host, beta-gal parasite, luminescence, cherry-pick; shares compounds with T cruzi growth-1; T. cruzi beta-gal in NIH3T3, GalScreen luminescence, 90 h; inhibition, % at 8.35 µM; 5,600 tested, 72% active;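 active means mean replicate inhibition above about 95% and at least 55% of replicates individually reaching it, limit read from the data; inconclusive means only one of the two criteria is met; inactive means neither criterion is met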
T cruzi growth-3: inhibitors of intracellular T. cruzi replication, confirmation, NIH3T3 host cells, beta-gal parasites, cherry-pick, set 2; inhibition, % at 2.09 µM; T. cruzi beta-gal in NIH3T3, GalScreen luminescence, 90 h; shares compounds with T cruzi growth-1; 5,600 tested, 21% active;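 active means mean inhibition above about 95%, with at least 55% of replicates also reaching it, limit read from the data; inconclusive means meets just one of the two conditions; inactive means meets neither condition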;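 further: plate controls were neutral control median for no effect and positive control median for full effect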
NIH3T3 tox: cytotoxicity in mouse NIH/3T3 fibroblasts, confirmation, cytotoxicity control for T. cruzi proliferation inhibitor project, cell-based, cherry-pick, single point | shares compounds with T cruzi growth-1 | NIH/3T3 viability, CellTiter-Glo ATP luminescence, 90 h | cytotoxicity (signal decrease), % at 8.35 µM | 5,600 tested, 14% active;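 active means mean signal decrease across replicates above about 35% based on untreated-well scatter, with enough replicates individually passing, limit read from the data; inconclusive means no rule stated though some were filed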;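 further: 0% = median of neutral control wells and 100% = median of positive control wells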
NIH3T3 tox 2: NIH/3T3 fibroblast cytotoxicity, confirmation, cytotoxicity control, cell-based, cherry-pick, single point, set 2; shares compounds with T cruzi growth-1; inhibition, % at 24.9 µM; 5,600 tested, 56% active; AID 651744, 2012; NIH/3T3 viability, CellTiter-Glo ATP luminescence, 90 h;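 active means mean loss of cell viability signal at or above a set limit, and enough replicates individually reaching it; inconclusive means meets only the mean limit or only the replicate share; inactive means meets neither condition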;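 further: 0% = median of neutral control wells and 100% = median of positive control wells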
Starred values were filed as active, the others as inactive; ! = repeats disagree.

What do the screens show for `COc1ccccc1-c1ccc2c(c1)O[C@@H](CN(C)S(=O)(=O)c1ccccc1)[C@@H](C)CN([C@H](C)CO)S2(=O)=O`?
T cruzi growth-1: 90*; Pf Dd2 inh: -51; C diff growth: 14; T cruzi growth-2: 105*; T cruzi growth-3: 58; NIH3T3 tox: 60*; NIH3T3 tox 2: 49*

What do the screens show for `Cc1noc(C)c1S(=O)(=O)Nc1ccc2c(c1)CC(=O)N([C@@H](C)CO)C[C@@H](C)[C@@H](CN(C)Cc1ccc(C(=O)O)cc1)O2`?
T cruzi growth-1: -7; Pf Dd2 inh: 16; C diff growth: -8

What do the screens show for `C[C@@H]1CN([C@@H](C)CO)C(=O)Cc2cc(NC(=O)CCCCCC(=O)Nc3ccccc3N)ccc2O[C@H]1CN(C)Cc1ccccc1`?
T cruzi growth-1: 82; Pf Dd2 inh: -74; C diff growth: -13

What do the screens show for `CN1C(=O)c2cc(NC(=O)c3cccc(F)c3)ccc2OC[C@H]2O[C@H](CC(=O)N3CCc4ccccc4C3)CC[C@@H]21`?
T cruzi growth-1: 42; Pf Dd2 inh: 1; C diff growth: -2

How did C[C@H](CO)N1C[C@H](C)[C@H](CN(C)S(=O)(=O)c2ccc(F)cc2)Oc2cc(C#Cc3ccncc3)ccc2S1(=O)=O do in these assays?
T cruzi growth-1: 114*; Pf Dd2 inh: -84*; C diff growth: 9; T cruzi growth-2: 92; T cruzi growth-3: 45; NIH3T3 tox: inconclusive; NIH3T3 tox 2: 65*

What do the screens show for `Cc1ccc(S(=O)(=O)N(C)C[C@@H]2OCCCC[C@H](C)Oc3ccc(NS(=O)(=O)c4cn(C)cn4)cc3C(=O)N([C@H](C)CO)C[C@H]2C)cc1`?
T cruzi growth-1: 35; Pf Dd2 inh: -21; C diff growth: 3

Results for C[C@H]1CCCCO[C@H](CN(C)S(=O)(=O)c2ccccc2)[C@@H](C)CN([C@@H](C)CO)C(=O)c2cc(NC(=O)Nc3ccc(C(F)(F)F)cc3)ccc2O1 ?
T cruzi growth-1: inconclusive; Pf Dd2 inh: -68; C diff growth: 1; T cruzi growth-2: 109*; T cruzi growth-3: 117*; NIH3T3 tox: 7; NIH3T3 tox 2: 4

How did COc1ccc(S(=O)(=O)N(C)C[C@@H]2Oc3c(NC(=O)Nc4ccc(C(F)(F)F)cc4)cccc3C(=O)N([C@H](C)CO)C[C@@H]2C)cc1 do in these assays?
T cruzi growth-1: 58; Pf Dd2 inh: -34; C diff growth: 24

What do the screens show for `O=C(Nc1ccc(F)cc1)N[C@@H]1CC[C@@H](CCNS(=O)(=O)c2cccc(Cl)c2)O[C@@H]1CO`?
T cruzi growth-1: -11; Pf Dd2 inh: 19; C diff growth: -8

Results for C[C@@H]1CCCCO[C@@H](CN(C)C(=O)CCCN(C)C)[C@@H](C)CN([C@@H](C)CO)C(=O)c2cc(NC(=O)Nc3ccc(C(F)(F)F)cc3)ccc2O1 ?
T cruzi growth-1: 21; Pf Dd2 inh: -11

What do the screens show for `C[C@H]1CN([C@@H](C)CO)S(=O)(=O)c2ccc(/C=C/c3ccccc3)cc2O[C@H]1CN(C)C(=O)NC1CCCC1`?
T cruzi growth-1: 102*; Pf Dd2 inh: -66; C diff growth: -2; T cruzi growth-2: 99*; T cruzi growth-3: 73; NIH3T3 tox: 34; NIH3T3 tox 2: 102*

What do the screens show for `CC(C)CC#Cc1ccc2c(c1)O[C@H](CN(C)C(=O)C1CCCCC1)[C@H](C)CN([C@@H](C)CO)S2(=O)=O`?
T cruzi growth-1: 112*; Pf Dd2 inh: -12; C diff growth: -6; T cruzi growth-2: 102*; T cruzi growth-3: 103*; NIH3T3 tox: 29; NIH3T3 tox 2: 104*

Results for Cc1cccc(S(=O)(=O)N2CC[C@@H]3[C@H]2c2cc(-c4ccccc4F)ccc2N[C@@H]3CO)c1 ?
T cruzi growth-1: 15; Pf Dd2 inh: 62; C diff growth: 5

Results for C[C@H]1CN([C@@H](C)CO)C(=O)Cc2cc(NC(=O)Cn3cnnn3)ccc2O[C@@H]1CN(C)Cc1ccccc1 ?
T cruzi growth-1: 12; Pf Dd2 inh: -4; C diff growth: -1

Results for COc1ccc(S(=O)(=O)N(C)C[C@@H]2Oc3c(NC(=O)Nc4cccc5ccccc45)cccc3C(=O)N([C@@H](C)CO)C[C@@H]2C)cc1 ?
T cruzi growth-1: 109*; Pf Dd2 inh: -48; C diff growth: 7; T cruzi growth-2: 33; T cruzi growth-3: -16; NIH3T3 tox: -4; NIH3T3 tox 2: 49*

How did C[C@@H]1CN([C@@H](C)CO)C(=O)c2cc(NC(=O)c3ccncc3)ccc2O[C@@H](C)CCCCO[C@@H]1CN(C)C(=O)c1ccccc1 do in these assays?
T cruzi growth-1: 48; Pf Dd2 inh: -13; C diff growth: -1

What do the screens show for `O=C(NCc1ccccc1)[C@@H]1[C@@H](CO)[C@@H]2Cn3c(ccc(-c4cccc(F)c4)c3=O)[C@H]1N2`?
T cruzi growth-1: -22; C diff growth: -4

What do the screens show for `C[C@H](CO)N1C[C@H](C)[C@@H](CN(C)Cc2ccccc2)Oc2ccc(NS(=O)(=O)c3ccc(F)cc3)cc2CC1=O`?
T cruzi growth-1: 109*; Pf Dd2 inh: -42; C diff growth: 0; T cruzi growth-2: 96*; T cruzi growth-3: 44; NIH3T3 tox: 3; NIH3T3 tox 2: 0

How did CO[C@@H]1CN(C)C(=O)c2ccc(NC(=O)C3CCOCC3)cc2OC[C@@H](C)N(Cc2cccnc2)C[C@@H]1C do in these assays?
Pf Dd2 inh: 35; C diff growth: -2

What do the screens show for `CN1CCN(C(=O)C2=C[C@@H](c3ccc4c(c3)OCO4)C[C@@H](OCCCCO)O2)CC1`?
C diff growth: -4

Results for C[C@@H]1CCCCO[C@@H](CN(C)S(=O)(=O)c2cn(C)cn2)[C@H](C)CN([C@@H](C)CO)C(=O)c2cc(NS(C)(=O)=O)ccc2O1 ?
T cruzi growth-1: 32; Pf Dd2 inh: 48; C diff growth: -6

Results for COc1ccc2c3c([nH]c2c1)[C@H](CO)N(Cc1ccc(Cl)cc1)CC31CCN(C(=O)CN(C)C)CC1 ?
Pf Dd2 inh: inconclusive; C diff growth: 9

Results for CN1C(=O)c2cc(NC(=O)c3ccc(Cl)cc3)ccc2OC[C@H]2O[C@H](CC(=O)NCc3cccc(F)c3)CC[C@@H]21 ?
T cruzi growth-1: 43; Pf Dd2 inh: -17; C diff growth: 12

Results for C[C@H](CO)N1C[C@H](C)[C@H](CN(C)C(=O)Nc2ccc3c(c2)OCO3)OCCCC[C@H](C)Oc2ccc(NC(=O)C3CCCCC3)cc2C1=O ?
T cruzi growth-1: 97*; Pf Dd2 inh: -47; C diff growth: -3; T cruzi growth-2: 109*; T cruzi growth-3: 46; NIH3T3 tox: -10; NIH3T3 tox 2: -19
